Measured values as given in the supplement of paper PMC12669797.

Columns and labels:
ES2 = assay: cell viability relative to DMSO control (MTS) (fraction of DMSO control); higher = more viable cells / less growth inhibition; details: 10 µM; 48 h
Outline: (§1)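 TOV-21G and ES2 clear cell carcinoma cells were plated in 96-well plates at 5000 cells per well, grown for 24 h, and then exposed to a 367-compound […] library at a final concentration of 10 µM, with vehicle alone in control wells. An MTS assay (CellTiter 96 AQueous One Solution) was read 48 h later according to the manufacturer's protocol. Viability is reported as a fraction of the vehicle control.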

TOV-21G = assay: as above; details: 10 µM; 48 h
Outline: as §1

SMILES: COc1ccc(COc2ccc(Cc3cnc(N)nc3N)cc2OC)cc1 [cFMS Receptor Tyrosine Kinase Inhibitor]
- cell viability (ES2): 0.942
- cell viability (TOV-21G): 1.01

SMILES: Nc1ncn([C@H]2C[C@H](O)[C@@H](CO)O2)c(=O)n1 [Decitabine]
- cell viability (ES2): 0.757
- cell viability (TOV-21G): 1.11

SMILES: CO[C@@H]1[C@H](OC(=O)/C=C/C=C/C=C/C=C/C(=O)O)CC[C@]2(CO2)[C@H]1[C@@]1(C)O[C@@H]1CC=C(C)C [Fumagillin]
- cell viability (ES2): 0.91
- cell viability (TOV-21G): 0.991

SMILES: Cc1ccc(Nc2nccc(N(C)c3ccc4c(C)n(C)nc4c3)n2)cc1S(N)(=O)=O [pazopanib]
- cell viability (ES2): 0.96
- cell viability (TOV-21G): 0.864
